Laboratory results: PubChem BioAssay (NCATS)
Records with an inconclusive call do not appear. A number with no mark means an inactive call. Active and inactive are the calls of the source. The call rests on the fitted dose curve.
Potency means the concentration at half of the fitted maximal effect.

The molecules below were run against Cytochrome P450 1A2 (Homo sapiens) (UniProt P05177) (assay: p450-cyp1a2 (AID 410;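 on activity change, negative = inhibition: -100% = full effect of reference inhibitor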)). Conditions: recombinant CYP1A2, luciferin-ME demethylation, luminescence; series mostly up to 11.4 µM; activity change, negative = inhibition: at the top concentration.
Sequence of Cytochrome P450 1A2 (Homo sapiens) (P05177 whole entry, looked up): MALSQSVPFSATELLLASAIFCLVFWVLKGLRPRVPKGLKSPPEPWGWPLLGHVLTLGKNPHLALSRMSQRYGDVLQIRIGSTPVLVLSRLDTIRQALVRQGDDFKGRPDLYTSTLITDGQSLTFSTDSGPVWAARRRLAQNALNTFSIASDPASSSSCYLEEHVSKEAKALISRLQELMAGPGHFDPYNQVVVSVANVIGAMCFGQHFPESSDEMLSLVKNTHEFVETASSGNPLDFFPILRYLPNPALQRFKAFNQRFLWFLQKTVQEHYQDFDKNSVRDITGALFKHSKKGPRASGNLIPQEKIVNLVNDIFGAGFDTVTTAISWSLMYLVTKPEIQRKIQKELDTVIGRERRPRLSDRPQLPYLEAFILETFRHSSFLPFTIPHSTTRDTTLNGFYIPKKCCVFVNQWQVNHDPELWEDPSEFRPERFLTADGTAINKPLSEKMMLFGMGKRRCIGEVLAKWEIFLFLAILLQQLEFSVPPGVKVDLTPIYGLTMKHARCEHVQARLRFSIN
Experimental: The P450 gene superfamily is involved in metabolism and the clearance of xenobiotics. This assay used human CYP1A2 to measure the demethylation of luciferin 6' methyl ether (Luciferin-ME; Promega-Glo) to luciferin. The luciferin is then measured by luminescence after the addition of a luciferase detection regeant. Luciferin-ME concentration in the assay was equal to its Km for CYP1A2.
NCGC Assay Protocol Summary:
Two uL of enzyme and substrate mix (final concentrations: 20nM CYP1A2, 100uM Luciferin-ME, 100mM KPO4) were dispensed into a white, solid bottom 1536-well microtiter plate. 23nL of compound was transferred by a pin tool. The plate was incubated at room temperature for 10 min. Two uL of an NADPH regeneration solution (Promega supplied reagent) was dispensed and the reaction was allowed to continue for 60 min at room temperature. Then the reaction was stopped by reconstituted detection reagent. After another 20 min of incubation the plate was read on the ViewLux (Perkin Elmer) at 60 sec exposure and 2x2 binning. This protocol was carried out with Promega-Glo reagents and further information can be found at http://www.promega.com/tbs/tb325/tb325.pdf. Data were normalized to the to AC100 inhibition (57 uM furafylline).
For CN[C@H](Cc1ccccc1)c1cccc(OC)c1O, the “activity change, negative = inhibition” value was -11.6%. Cc1c([C@@H](C)[C@H]2NC[C@H](C)C[C@@H]2O)ccc2c1C[C@@H]1[C@H]2CC=C2C[C@@H](O)CC[C@@]21C showed an activity change, negative = inhibition of 1.3% [at 2.29 µM]. CSC([N-]/N=C/c1cccc(C)n1)=[S]=[Cu].CS[C@H]([S-])[N-]/N=C/c1cccc(C)n1 was tested, and the Potency was 631 nM (active). With O=P(O)(O)CCP(=O)(O)O the “activity change, negative = inhibition” value was 0.1%. With CCn1cnc2c(Nc3cccc(Cl)c3)nc(N[C@@H]3CCCC[C@H]3N)nc21 the Potency was 15800 nM (active). With O=C(c1ccccc1)[C@H]1[C@H](c2ccccc2[N+](=O)[O-])N1C1CCCCC1 (stereo not given in full) the Potency was 631 nM (active). In the case of COc1ccc(C[C@@H]2NC[C@H](O)[C@@H]2OC(C)=O)cc1, the “activity change, negative = inhibition” value is reported as 0.1% [at 25.6 µM]. With CC(C)[C@@]1(NC(=O)[C@@H]2C=C3c4cccc5[nH]cc(c45)C[C@@H]3N(C)C2)O[C@]2(O)[C@H]3CCCN3C(=O)[C@H](Cc3ccccc3)N2C1=O the Potency was 10000 nM (active). With CO[C@H]1[C@H](O)[C@H](O[C@@H]2[C@H](Oc3cccc4c(O)c5c(=O)oc6ccc(C)c7c(=O)oc(c34)c5c67)O[C@@H](C)[C@H](O)[C@H]2O)O[C@@H](C)[C@@H]1O the “activity change, negative = inhibition” value was -16.6%. Work on O=C(O)/C=C\c1ccc[c]([Sb](=[O])([OH])[OH])c1 yielded an activity change, negative = inhibition of -9.5% [at 2.29 µM]. Nc1nc(N)c(N=Nc2ccc([As](=O)(O)O)cc2)c(=O)[nH]1 showed an activity change, negative = inhibition of -14.9% [at 2.29 µM]. With CC(C)C[C@H](NP(=O)(O)O[C@@H]1O[C@@H](C)[C@@H](O)[C@@H](O)[C@H]1O)C(=O)N[C@@H](Cc1c[nH]c2ccccc12)C(=O)O the “activity change, negative = inhibition” value was -1.8% [at 57 µM]. For NC[C@@H](Cc1ccccc1)P(=O)(O)O, the “activity change, negative = inhibition” value was -9.3%. C[C@H](Br)CN(C[C@H](C)Br)c1ccc2c(c1)Cc1ccccc1-2 was tested, and the Potency was 3160 nM (active). In the case of CC[C@@H]1CN2CCc3cc(OC)c(OC)cc3[C@H]2C[C@@H]1C[C@@H]1NCCc2cc(O)c(OC)cc21, the “activity change, negative = inhibition” value is reported as -7.3% [at 25.6 µM]. In the case of COC(=O)c1c(C)ccc2c(O)c3c(cc12)C(=O)c1c2c(cc(O)c1C3=O)[C@@]1(C)O[C@@](C)(O2)[C@@H](O)[C@H](N(C)C)[C@H]1O, the Potency is reported as 5010 nM (active). COc1ccc2c(c1)[C@]13CCCC[C@@H]1[C@H](C2)NCC3 was tested, and the “activity change, negative = inhibition” value was 3.6% [at 57 µM]. C[C@@H]1[C@@H](C)N1C[C@H](O)Cn1ccnc1[N+](=O)[O-] (stereo not given in full) was tested, and the “activity change, negative = inhibition” value was -13.2%. CO[C@@H]([CH2][Hg])CN1C(=O)c2ccccc2S1(=O)=O.Cn1c(=O)c2nc[nH]c2n(C)c1=O was tested, and the activity change, negative = inhibition was -22% [at 2.29 µM]. Work on C=C(C)c1ccccc1 (tested in a mixture with another compound) yielded an activity change, negative = inhibition of -19.6% [at 2.29 µM]. For O=C(O)C(O)(c1ccc(-c2ccccc2)cc1)c1ccc(-c2ccccc2)cc1, the “activity change, negative = inhibition” value was -16.4%. CC1=C2C(=O)[C@@H]3[C@@H](CC=C4C[C@@H](O)CC[C@@]43C)[C@H]2CC[C@@]12O[C@H]1C[C@H](C)CN[C@H]1[C@@H]2C was tested, and the “activity change, negative = inhibition” value was -16.8%. CO[C@@H]1CC=C2CCN3CCC4=C(CC(=O)OC4)[C@]23C1 was tested, and the “activity change, negative = inhibition” value was 4.2% [at 57 µM]. CC(=O)OC1=CC2=CC[C@H]3[C@H]4CCC(=O)[C@@]4(C)CC(=O)[C@]3(S)[C@]2(C)CC1 gave an activity change, negative = inhibition of -9.4% [at 2.29 µM]. With CC(=O)O[C@H]1CC[C@@]2(C)[C@@H](CC[C@H]3[C@H]2CC(=O)[C@]2(C)[C@@H]3C[C@@H](N3CC3)[C@H]2C(C)=O)C1 the Potency was 39.8 nM (active). In the case of O=C1N[C@@]2(CN3CCC2CC3)C(=O)N1CN(Cc1ccccc1)c1ccccc1, the Potency is reported as 398 nM (active). For Oc1ccc2c3c1O[C@@H]1c4[nH]c5c(c4C[C@@]4(O)[C@@H](C2)N(CC2CC2)CC[C@]314)C[C@]1(O)[C@@H]2Cc3ccc(O)c4c3[C@@]1(CCN2CC1CC1)[C@H]5O4, the “activity change, negative = inhibition” value was -5.2% [at 57 µM]. For CC(C)=C[C@H]1[C@@H](C(=O)OCc2cc3c(cc2Cl)OCO3)C1(C)C, the Potency was 794 nM (active). With N[C@@H](Cc1cc(Br)c(O)c(Br)c1)C(=O)O the “activity change, negative = inhibition” value was -2.8%. N[C@H](Cc1ccc2oc3cc(=O)c4ccccc4c-3nc2c1)C(=O)O was tested, and the Potency was 1260 nM (active). With O=c1[nH]cnc2[nH]cc(CN3CCCCC3)c12 the “activity change, negative = inhibition” value was -11.6%. Work on O=C(O)[C@@H](O)[C@@H](O)[C@@H]1[O][Sb][O][C@@H]1CO yielded an activity change, negative = inhibition of -5.1% [at 2.29 µM]. With C[C@@]12CC[C@H]3[C@@H](CC=C4C[C@H](OS(=O)(=O)O)CC[C@]43C)[C@H]1CCC2=O the “activity change, negative = inhibition” value was -3.5% [at 57 µM]. NC(N)=NCCN=C(N)N was tested, and the “activity change, negative = inhibition” value was -17.5%. O=C(O)[C@H]1[O][Sb][O][C@@H](C(=O)O)C1O (stereo not given in full) showed an activity change, negative = inhibition of -15% [at 2.29 µM]. For CC(C)[C@@]1(NC(=O)[C@H]2C[C@H]3c4cccc5[nH]cc(c45)C[C@@H]3N(C)C2)O[C@]2(O)[C@H]3CCCN3C(=O)[C@H](Cc3ccccc3)N2C1=O, the “activity change, negative = inhibition” value was -8.9% [at 57 µM]. With O=C(O)C[O][Sb][O]CC(=O)O the activity change, negative = inhibition was -7.8% [at 2.29 µM]. In the case of C[C@H](c1ccccc1)N1CCN([C@@H](C)c2ccccc2)CC1, the activity change, negative = inhibition is reported as -16% [at 2.29 µM]. CN(C)CS/C(N)=N/[C@H](O)C(Cl)(Cl)Cl was tested, and the activity change, negative = inhibition was 4.1% [at 2.29 µM]. In the case of O=C(O)C(=O)Cc1ccc2c(c1)OCO2, the Potency is reported as 3980 nM (active).
